Experimental data taken from PubChem BioAssay AID1903 (Southern Research Specialized Biocontainment Screening …, 2009).
About 1,200 (0.39%) of roughly 310,000 compounds were called active. How the calls were made is not given here. A selection follows. Measured potencies and affinities stand elsewhere.

target: Large T antigen (Simian virus 40) (UniProt P03070); experiment: SV40 large T antigen inhibitors, biochemical (AID 1903); conditions: SV40 large T antigen ATPase/helicase inhibition assay; at 20 µM; hits give high values
Sequence (P03070 whole entry, looked up): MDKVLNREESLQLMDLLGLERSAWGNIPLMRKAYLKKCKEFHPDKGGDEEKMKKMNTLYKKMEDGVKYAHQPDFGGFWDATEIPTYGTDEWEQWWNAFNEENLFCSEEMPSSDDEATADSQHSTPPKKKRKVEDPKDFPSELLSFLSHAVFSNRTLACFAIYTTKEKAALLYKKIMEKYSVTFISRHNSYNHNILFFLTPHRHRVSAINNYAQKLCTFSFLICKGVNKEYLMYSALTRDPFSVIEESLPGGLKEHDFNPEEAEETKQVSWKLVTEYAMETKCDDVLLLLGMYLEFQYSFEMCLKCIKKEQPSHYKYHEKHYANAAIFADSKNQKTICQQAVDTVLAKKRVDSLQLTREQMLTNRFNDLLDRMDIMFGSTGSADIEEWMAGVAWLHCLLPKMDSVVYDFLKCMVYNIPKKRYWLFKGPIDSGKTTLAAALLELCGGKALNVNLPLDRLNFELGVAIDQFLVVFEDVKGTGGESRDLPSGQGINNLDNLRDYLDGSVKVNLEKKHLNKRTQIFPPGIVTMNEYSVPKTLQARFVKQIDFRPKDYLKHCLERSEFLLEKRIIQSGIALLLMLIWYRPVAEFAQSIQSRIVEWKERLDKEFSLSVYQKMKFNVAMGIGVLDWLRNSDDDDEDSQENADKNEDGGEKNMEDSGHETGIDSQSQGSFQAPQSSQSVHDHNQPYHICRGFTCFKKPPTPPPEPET

inhibition, inactive:
Cc1ccc2[nH]c(=O)c(CN(CC3CCCO3)S(=O)(=O)c3c(C)ccc4nsnc34)cc2c1 (configuration not stated) -0.695%
CC(C)CC(CO)N1CCN(C(=O)c2ccccc2)CCC1=O (configuration not stated) 16.2%
CSc1ncc(Cl)c(C(=O)Nc2ccccc2[N+](=O)[O-])n1 30.7%
O=C1CC2(CCN(C(=O)c3cccc([N+](=O)[O-])c3)CC2)Oc2ccccc21 22.7%
COCc1ccc(C(=O)N2CCCC(Nc3ccc(C(C)C)cc3)C2)o1 (configuration not stated) 23.2%
CCCC(c1nnnn1Cc1ccco1)N1CCN(c2ccccc2)CC1 (configuration not stated) 24%
Cc1cc(Br)ccc1NC(=O)CN1C(=S)NC(C)(C)CC1C (configuration not stated) 5.62%
CN1C(=O)c2ccc(C(=O)NCc3ccc4c(c3)OCO4)cc2C1=O 4.66%
O=C(/C(=N/N=C/c1ccc(O)c(O)c1)c1ccccc1)c1ccccc1 32.3%
Oc1ccc(/C=N/N(c2ccccc2)c2ccccc2)cc1O 20.4%
O=C(N/N=C/c1ccc2c(c1)OCO2)C1CC1 -8.98%
O=C(N/N=C/c1ccsc1)C1CC1 14.3%
Cc1cccc(OCc2nnc(SCC(=O)Nc3ncc(C)s3)o2)c1 3.87%
O=C1Nc2ccccc2/C1=N\N1CCOCC1 27.9%
O=C1Nc2ccccc2C1=Nc1ccc(Br)cc1 4.56%
O=C(O)CCCCCNS(=O)(=O)c1cccc2c1C(=O)c1ccccc1C2=O 27%
COc1ccccc1NCCC(=O)O 26.5%
O=C(NCC(c1ccc(F)cc1)N1CCOCC1)c1cccnc1Sc1ccc(Cl)cc1 (configuration not stated) 11.1%
Nc1n[nH]c(=S)n1-c1ccc(Cl)cc1 5.6%
COc1ccccc1-n1cnc2cc(NCc3ccccc3O)ccc21 33.3%
CCCn1cnc2cc(NCc3cccc(OC)c3)ccc21 36.7%
CCn1cnc2cc(NCc3ccccc3Cl)ccc21 21.6%
CCCn1cnc2cc(NCc3ccccc3O)ccc21 33.9%
CCCCN(C(=O)CCCSc1nc2ccccc2[nH]1)c1c(N)n(Cc2ccccc2)c(=O)[nH]c1=O 3.22%
Cc1cccc(N/N=C(\C#N)S(=O)(=O)C(C)(C)C)c1 8.77%
O=C(O)CCCNC(=O)Cc1ccccc1 2.55%
O=C(Cc1cccs1)NNC(=O)c1ccc(F)cc1 8.96%
Cc1cc(Nc2ccccc2Cl)c2ccccc2n1 8.12%
C=CCOc1c(CNc2cccc(C(=O)O)c2)cccc1OC 9.77%
C=CCOc1ccccc1CNc1ccc2c(c1)OCCO2 25.8%
C=CCOc1c(CNc2ccc(C(=O)O)cc2)cccc1OC 9.8%
C=CCOc1ccccc1CNc1cccc(F)c1 -2.23%
COc1cccc(CNc2ccc(C(=O)O)cc2)c1OCc1ccccc1 7.38%
COc1cccc(CNc2ccc3[nH]c(=O)[nH]c3c2)c1OCc1ccccc1Cl 37%
COc1ccc2nc(NC(=O)C3CCN(C(=O)c4ccco4)CC3)sc2c1 -5.44%
Cc1ccc(NC(=O)c2ccc(F)cc2)cc1S(=O)(=O)N1CCCCCC1 7.24%
COCCn1c(=O)[nH]c2cc(C(=O)Nc3ccc(OC)c(Cl)c3)ccc2c1=O 4.08%
O=C(O)c1ccccc1N/N=C/c1c(Sc2nnnn2-c2ccccc2)nc2ccccn2c1=O 13.1%
O=c1c(/C=N/Nc2ccccc2)c(Sc2nnnn2-c2ccccc2)nc2ccccn12 0.84%
O=C(COc1ccc([N+](=O)[O-])cc1)Nc1ccc2c(c1)nc1n2CCOC1 14.9%
Cc1ccc(C(=O)CN(Cc2ccccc2)C2=NCCS2)cc1 -1.42%
c1ccc2c(c1)C(=Nn1cnnc1)c1ccccc1-2 3.9%
C=CCN1C(=O)/C(=N/n2cnnc2)c2ccccc21 25.4%
O=C(c1ccco1)N1CCC(c2nc3c(nnn3Cc3ccc(F)cc3)c(=O)[nH]2)CC1 12.3%
Cc1ccc(NC(=O)COC(=O)CCC(=O)c2cccs2)cc1S(=O)(=O)N1CCOCC1 14.2%
CC12CC3CC(C)(C1)CC(C(O)CN1CCOCC1)(C3)C2 (configuration not stated) 3.1%
COc1cc(/C=N/N=C(\N)c2nonc2N)cc(OC)c1O 36.3%
N/C(=N\N=C\c1ccc(O)cc1)c1nonc1N 23.1%
COc1ccc(/C=N/N=C(\N)c2nonc2N)cc1OC 22.7%
N/C(=N\N=C\c1cccc(O)c1)c1nonc1N 18.6%
CCOC(=O)c1c(NC(=S)N2CCN(C)CC2)sc(C)c1-c1ccccc1 9.17%
CCOC(=O)C1=C(O)C(=O)N(c2ccc(S(N)(=O)=O)cc2)C1c1ccc([N+](=O)[O-])cc1 (configuration not stated) 5.61%
Cc1ccc(NC(=O)Cc2ccsc2)cc1Cl 8.34%
C=CCC(C#Cc1ccc(C)cc1)N(CC)CC (configuration not stated) 2.04%
COCCNC(=O)CN(C(=O)CCC(=O)Nc1ccccn1)c1ccc(F)cc1 2.44%
N#Cc1ccccc1-c1ccccc1C(=O)N1CCCCC1 5.76%
COc1cc(C(=O)Nc2ccc(C(=O)O)cc2)ccc1OC(C)=O 17.2%
Cc1cccc(C(=O)Nc2ccc(NC(=O)c3ccccc3)cc2)c1 2.43%
O=C(Nc1ccc(O)cc1)c1ccc2c(c1)C(=O)N(Cc1ccccc1)C2=O 35.7%
COC(=O)c1ccc(NC(=O)c2ccc(OC(C)=O)c(OC)c2)cc1 4.68%
Cc1cccc(C(=O)Nc2ccc(C(=O)Nc3ccc(O)cc3)cc2)c1 8.66%
O=C(Nc1ccccc1O)c1ccc2c(c1)C(=O)N(N1C(=O)c3ccccc3C1=O)C2=O 5.64%
O=C(Nc1cccc(O)c1)c1ccc2c(c1)C(=O)N(Cc1ccco1)C2=O 8.23%
CCc1ccc(NC(=O)c2ccc3c(c2)C(=O)N(Cc2ccco2)C3=O)cc1 9.22%
CCCOC(=O)c1ccc(NC(=O)CSC2=Nc3ccccc3C3CC=NN23)cc1 (configuration not stated) 7.1%
CCCCNC(=O)c1cc2c(C)cc(C)cc2[nH]1 4.47%
COc1ccc(S(=O)(=O)n2nc(-n3c(C)ccc3C)c3c(F)cccc32)cc1OC 2.54%
COc1ccc(S(=O)(=O)N2CCN(c3ccc(C)cc3C)CC2)cc1OC 7.1%
CCn1cc(C(=O)N2CCN(c3ccc(OC)cc3)CC2)c(=O)c2cc(S(=O)(=O)N3CCCCC3)ccc21 15.4%
CN1CCN(C(=O)C2CCCN(S(=O)(=O)c3ccccc3)C2)CC1 (configuration not stated) 7.31%
CC1Cc2cc(/C=C3/SC(=S)N(C)C3=O)ccc2O1 (configuration not stated) 0.875%
O=C(COc1ccc2c3c(c(=O)oc2c1)CCCC3)N1C[C@H]2C[C@@H](C1)c1cccc(=O)n1C2 3.64%
N#C/C(=C\c1cccnc1)C(=O)Nc1ccc(Cl)cc1 14.4%
CCN(CC)C1CC(=O)N(c2cccc(C)c2)C1=O (configuration not stated) 0.27%
O=C1CC(N2CCSCC2)C(=O)N1c1cccc(Br)c1 (configuration not stated) 10.7%
COC(C/C=C\[C@H](O)[C@@H](C)OCc1ccccc1)OC 2.9%
CC1(C)Cc2c(c(N3CCOCC3)nc3sc(-c4ccc(C(=O)O)o4)c(N)c23)CO1 21.9%
COC(=O)c1ccc(-c2sc3nc(N4CCOCC4)c4c(c3c2N)CC(C)(C)OC4)o1 -1.68%
COC(=O)c1ccccc1NS(=O)(=O)c1ccc(Cl)nc1 4.72%
N#CC1=C(N)OC2=C(C(=O)CCC2)C1c1cccs1 (configuration not stated) 23%
O=C(NCC(c1cccnc1)N1CCN(c2ccc(F)cc2)CC1)C1CCCCC1 (configuration not stated) 18.4%
O=C(NCC(c1cccnc1)N1CCN(c2ccccc2)CC1)C1CCCCC1 (configuration not stated) 2.45%
CCN(c1ccccc1)c1nc2ccsc2c(=O)s1 3.95%
COc1ccc(S(=O)(=O)N2CC=C(C(=O)Nc3ccc(NC(C)=O)cc3)CC2)cc1 8.65%
COc1ccc(N(CC(=O)NCCC2=CCCCC2)S(C)(=O)=O)cc1 1.47%
NS(=O)(=O)c1ccc(NC(=O)COC(=O)COc2ccccc2)cc1 3.76%
CCCc1nnc(NC(=O)C(C)N2C(=O)C3C4C=CC(C4)C3C2=O)s1 (configuration not stated) 4.05%
Cc1ccc(-n2nnnc2C(Cl)c2nnnn2-c2ccc(C)cc2)cc1 7.23%
Cc1ccc(-c2nnnn2-c2ccc(C)cc2)cc1 -0.57%
c1ccc(-c2nnnn2-c2ccccc2)cc1 12.4%
c1ccc(-n2nnnc2Cc2nnnn2-c2ccccc2)cc1 -7.53%
COc1cc(OC)cc(C(=O)N[C@H](C(=O)Nc2cccc(S(=O)(=O)N3CCCC3)c2)C(C)C)c1 11.5%
O=C(Nc1cccc(-c2cn3c(n2)SCC3)c1)c1ccc(Br)o1 7.7%
COc1ccccc1OCCC(=O)NCc1ccc2c(c1)OCO2 8.06%
Cc1[nH]c2ccccc2c1C(=O)COC(=O)c1cccc(S(=O)(=O)N2CCCCC2)c1 7.32%
CC(=O)Nc1ccc(N/C=C2/CCCC2=O)cc1 16.2%
Cc1ccc(N/C=C2\CCCCC2=O)c(C)c1 8.76%
